The assay deals with AMP-activated protein kinase, AMPK (Homo sapiens) (UniProt P54646+O43741+P54619+Q9UGJ0+Q9Y478+Q13131+Q9UGI9). Nature of the assay: AMP-dependent Kinase enzyme assay. An in vitro enzyme assay that detects ADP turnover that is directly proportional to AMPK activity. This uses naive AMPK that is activated during the assay with MK-8722. In kind it is functional. On the set-up: scale not given: direction of the effect not stated beside the values. The following applies: 30 µM.
On to `Cc1nc(C)n(CCC(=O)NCC2CCCOC2)n1` (centres undefined), for which the Percent Effect came to 10.8%. For `Cc1cc(CC(=O)NC2CCCN(c3ccccc3Cl)C2=O)n[nH]1` (centres undefined) the value was 4.62%; for `O=C(Cn1nc2ccccc2n1)N1CCCC(O)(CO)C1` (centres undefined), -6.31%. Take `O=C(O)CCc1cc2n(n1)CCCN(C(=O)c1ccc(Cl)s1)C2`: the Percent Effect was 2.58%. Then `c1csc(CN(Cc2ccsc2)CC2CCCO2)n1` (centres undefined), with 5.59%; and `CC(C(N)=O)N1CCN(c2ncc(Cl)cn2)CC1` (centres undefined), with -1.99%.

As for `Cc1ccc(CNC(=O)c2ccc(=O)n(C)n2)c(OC2CCCC2)c1`, the Percent Effect was determined as 12.3%.

On to `Cc1cc(C)n2c(CNCCNc3ccccc3)cnc2n1`, for which the Percent Effect was -15.1%. Then `Cc1ccc(C)c(CC(=O)NC2CCCS(=O)(=O)C2)c1` (centres undefined), with -5.26%; and `CN(Cc1csc2ccccc12)C(=O)NC1CCS(=O)(=O)C1` (centres undefined), with 8.42%.

Turning to `Cc1cnccc1CNCc1ccc(OC23CCCN(CC2)C3)cc1` (centres undefined), the Percent Effect is -10.2%. For `CC(C)N(Cc1ccccn1)C(=O)CCC(=O)c1ccccc1` the value was -4.49%. Then `O=C(NCc1nc[nH]n1)c1cc(COc2cccc(F)c2)[nH]n1`, with 2.9%. Then `O=C(NCc1ccc(-n2cncn2)nc1)c1cc(Cl)ccn1`, with -4.58%; and `FC(F)(F)c1ccnc(N2CCC(c3nccn3CC3CC3)CC2)n1`, with 19.6%.

Take `N#Cc1ncn(CC(=O)N2CCCC2c2cccs2)n1` (centres undefined): the Percent Effect was -12%.

With `Cc1nccn1-c1nccnc1C1CCCN(C2CCCC2)C1` (centres undefined), the Percent Effect was 12.6%. Consider `CCc1nsc(N2CCCN(CC(=O)N(C)C3CC3)CC2)n1`, for which the Percent Effect worked out at 7.28%. Then `O=C(CNc1ccc(OCC2CCOCC2)cc1)NCc1ccco1`, with 0.773%; and `Cc1nc(COC(=O)c2cccc3c2OCCO3)cs1`, with 3.39%; and `CN(Cc1ccc2c(c1)OCCO2)c1ncc(S(N)(=O)=O)s1`, with -1.85%.

On to `Cc1csc(C(=O)N2CCC(S(C)(=O)=O)C2)c1` (centres undefined), for which the Percent Effect is -5.3%. In the case of `CC(c1nc(-c2ccccc2)no1)N1CCc2c(ncn2C2CC2)C1` (centres undefined), the Percent Effect worked out at 10.5%. As for `Cc1nsc(C(=O)NCCc2ccc(S(N)(=O)=O)cc2)n1`, the Percent Effect is 2.83%. As for `COc1nccc(N2CC[C@H](N3CCOCC3)[C@H](CCCO)C2)c1C#N`, the Percent Effect is -3.46%. Consider `O=c1cc(N2CCNCC2)cnn1Cc1noc(C2CCCC2)n1`, for which the Percent Effect was -1.96%.

As for `Cc1nc(N)c2ccc(C3CCCN3)nc2n1` (centres undefined), the Percent Effect was 10.9%. Then `CC1(C)CC(CN2CCC3(CCC(=O)N(C4CCC4)C3)CC2)CCO1` (centres undefined), with -1.15%. For `CC1(NC(=O)CNC(=O)C(C)(C)C)CCc2ccccc2C1` (centres undefined) the value was 7.71%. Then `CCOc1ccc(NC(=O)NCCS(=O)(=O)CC)cc1C`, with -0.616%; and `Cn1nccc1-c1cncc(C2CCCN(S(C)(=O)=O)C2)n1` (centres undefined), with 22.7%; and `Cc1c(CN2Cc3nccn3CC2c2ccccc2)cnn1C` (centres undefined), with 7.11%. With `CCn1nc(C)c(C(=O)N2C[C@@H](CN(C)CCOC)[C@@H](CO)C2)c1C`, the Percent Effect is -7.64%. Take `CN(Cc1cc(Br)c2c(c1)OCO2)Cc1cscn1`: the Percent Effect was -9.1%. Turning to `COCc1ccccc1C(=O)OCc1noc(C)n1`, the Percent Effect worked out at 6.88%. Regarding `CCC1CCCCN1C(=O)Cn1cnc(C#N)n1` (centres undefined), the Percent Effect was -0.907%. Then `Cn1cccc1C(=O)N1CC[C@@]2(O)CCN(S(C)(=O)=O)C[C@H]2C1`, with 4.08%; and `NC(=O)c1ccc(NC(=O)N2CCN(c3cccs3)CC2)c(F)c1`, with 2.09%; and `CC(C)c1nc(CC(=O)Nc2cnccc2O)cs1`, with -1.17%.

For the origin of these results see ChEMBL document CHEMBL3988442, “University of Dundee, Small-Polar-MMV Screening Library” (2021).
